Source: PubChem BioAssay
Pf Dd2 inh: inhibitors of Plasmodium falciparum Dd2 growth; Potency, µM (top dose mostly 28.9 µM), for the others: at the top dose activity, negative = inhibition, usual class: inhibitors; AID 1347417; 120,000 compounds, 4.3% hits; P. falciparum Dd2 growth, SYBR Green, 72 h; active = well fitted inhibition curve with a large enough effect;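 note: plate controls were DMSO vehicle for no effect and reference drug for full effect; nearly all actives have a fitted effect of over 65% in size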
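Readout: SYBR Green fluorescence, 485 nm excitation, 535 nm emission, after ~16 h lysis at 37C. Before that, Dd2-infected red cells (2.5% hematocrit) grew 72 h with compound, 29 uM top final concentration.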
* = called active by the depositor; [ ] = another dose, or the depositor's remark. The full list was thinned out, with hits kept by preference. Potency is the fitted concentration of half-maximal effect.

For O=C(O)C1CCc2nnc(C3CCN(C(=O)c4ccc5c(c4)OCO5)CC3)n21 (stereo not drawn) the results were Pf Dd2 inh 14.3%.
`CCOc1cc(CNC(=O)C2CCN(c3nc4ccccc4[nH]3)CC2)cc(OCC)c1OCC` gave Pf Dd2 inh 28.9%.
`O=C1c2cnc(-c3cccc(C(F)(F)F)c3)nc2OCCN1CC1CC1` gave Pf Dd2 inh -24.4%[44.1 µM].
For CNC(=O)[C@@H]1C[C@@H](n2cc(CNC(=O)Nc3ccc(Cl)cc3)nn2)CN1 the results were Pf Dd2 inh -5.7%.
Screening CCOC(=O)c1c(C)oc2nc(C)nc(NCCc3ccc(OC)c(OC)c3)c12 returned Pf Dd2 inh -25.1%.
For Cc1cc2nc3n(c(=O)c2n1CC(=O)Nc1cccc(Cl)c1)CCCC3 the results were Pf Dd2 inh -24.5%.
Cc1ccc(-c2ncc(C(=O)NCc3ccccc3Cl)c(-c3ccncc3)n2)cc1 was read as Pf Dd2 inh -20.3%.
For COc1ccc2[nH]cc(CCN=C(NC(=O)c3ccccc3C)Nc3nc(C)cc(C)n3)c2c1 the results were Pf Dd2 inh 8.91µM*.
Screening COc1cc(OC)c(NC(=O)C2CCN(S(=O)(=O)c3c(C)noc3/C=C/c3c(C)cc(C)cc3C)CC2)cc1Cl returned Pf Dd2 inh inactive.
Screening COc1cccc(OCc2nc(C(=O)N[C@H]3CCCCNC3=O)co2)c1 returned Pf Dd2 inh 0.1%.
For O=C(Cn1ncc2c([nH]c3ccccc32)c1=O)NCC1CCN(Cc2ccc(F)cc2)CC1 the results were Pf Dd2 inh inactive.
For CCOC(=O)N1CCC(NC(=O)c2cnn(-c3ccc(C)cc3)c2C2CCN(C(=O)OC(C)(C)C)CC2)CC1 the results were Pf Dd2 inh 11.2µM*.
`COc1cccc(N2C(=O)NC(=NC3CCCC3)C23CCN(CC2CCCCC2)C3)c1` (stereo not drawn) gave Pf Dd2 inh 10µM*.
For Cc1cc(C(=O)N2CCCC3(CCNCC3)CC2)c2cnn(C(C)C)c2n1 the results were Pf Dd2 inh -12.7%.
For O=C(/C=C/c1ccccc1)Nc1cc(-c2nc3ccccc3o2)ccc1Cl the results were Pf Dd2 inh 15.2%.
CCCNC(=O)N(C1CCOCC1)C1CCN(C(=O)CCc2ccc(OC)cc2)CC1 was read as Pf Dd2 inh inactive.
For O=C(c1ccoc1)N1CCC2(CC1)CN(Cc1ccccc1)CC2CO (stereo not drawn) the results were Pf Dd2 inh inactive.
CCOC(=O)c1ccc2ncc(C(=O)OCC)c(Nc3ccc(C)c(Br)c3)c2c1 was read as Pf Dd2 inh inactive.
Screening COc1ccc([C@@H]2CN(C(=O)Nc3ccc(C)cc3)[C@@H]3C4CCN(CC4)[C@@H]32)cc1 returned Pf Dd2 inh -9.6%.
Screening Cc1ccc(-n2ncc(C(=O)NC3CCN(Cc4ccccc4)CC3)c2C2CCN(C(=O)OC(C)(C)C)CC2)cc1C returned Pf Dd2 inh inactive.
For CC(C)Oc1ccc(C(=O)N2CC(c3nnc(C(C)C)o3)C3(CCOCC3)C2)cc1 (stereo not drawn) the results were Pf Dd2 inh inactive.
For CCN1CCSc2ccc(C(=O)NCc3ccc(OC(C)C)cc3)cc21 the results were Pf Dd2 inh 17.5%.
COc1cc(C(=O)N2CCc3c([nH]c4ccccc34)C2c2ccc(F)cc2)cc(OC)c1OC (stereo not drawn) was read as Pf Dd2 inh 4.47µM*.
O=S(=O)(c1cccnc1)N1CCc2onc(-c3cccc4ccccc34)c2C1 was read as Pf Dd2 inh -17.0%.
Screening CCC(C)NC(=O)C(NC(=O)c1ccccc1)C1CCN(C(=O)c2ccc(Cl)cc2)CC1 (stereo not drawn) returned Pf Dd2 inh inactive.
For Cc1cnc(-c2cccnc2)n1C1CCCN(CC2CCCCC2)C1 (stereo not drawn) the results were Pf Dd2 inh 11.2µM*.
For CCc1cnc(N2CCC3(CC2)C(=O)Nc2cc(OCc4ccccc4)c(OC)cc23)nc1 the results were Pf Dd2 inh -14.0%.
`CN(Cc1cccnc1)C(=O)c1c(OCC2CC2)cc(=O)n2c1CCCCC2` gave Pf Dd2 inh 27.7%.
Screening O=C1CCSc2ccc(S(=O)(=O)Nc3cccc(C(F)(F)F)c3)cc2N1 returned Pf Dd2 inh 35.4%.
Screening Cc1nncn1C1CCN(S(=O)(=O)c2cc(F)cc(F)c2)CC1 returned Pf Dd2 inh -1.2%.
COc1ccccc1-c1nnc(C2CCN(S(=O)(=O)c3ccc(F)c(C)c3)CC2)o1 was read as Pf Dd2 inh 23.0%.
For Cc1cc(CN2CCC3(CC2)CCN(Cc2c(C)n[nH]c2C)CC3CO)on1 (stereo not drawn) the results were Pf Dd2 inh -0.4%.
O=C(Nc1ccc2oc(-c3ccccc3)nc2c1)C1CCN(c2cnn(Cc3ccccc3)c(=O)c2)C1 (stereo not drawn) was read as Pf Dd2 inh 2.51µM*.
Screening CNC(=O)[C@@H](C1CCCCC1)N1CCC[C@H]1C(=O)N1CCC1 returned Pf Dd2 inh 28.1%[44.1 µM].
For Cc1ccc(NC(=O)N2CCC(CCNC(=O)C3CC3)CC2)cc1 the results were Pf Dd2 inh inactive.
For O=C([C@@H]1C[C@H](Oc2cccnc2)CN1)N1CCCC1 the results were Pf Dd2 inh -2.7%.
CC(=O)Nc1ccc(CN2CCC3(CC2)C(=O)Nc2ccccc23)cc1 was read as Pf Dd2 inh -13.6%.
For COc1ccc(Cl)cc1NC(=O)Cn1c(=O)n(CCCC(=O)NCCc2ccc(OC)c(OC)c2)c(=O)c2ccccc21 the results were Pf Dd2 inh 11.2µM*.
